Compounds with a hit are over-represented: about 4.1% of the library has one in this group of screens.
DAX1 inh-1 – DAX1 (NR0B1) inhibitors, primary screen, cell-based, HEK293, Gal4-DAX1, luciferase luminescence | inhibition, % at 6.75 µM | Nuclear receptor subfamily 0 group B member 1 (Homo sapiens), P51843 | HEK293 Gal4-DAX1 luciferase reporter | AID 504766, 2011 | 340,000 tested, 0.99% active;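 active = inhibition above the mean over all tested compounds plus 3 SD, cut at about 4.2% in these data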;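 note: 0% = DAX1-transfected cells with DMSO and 100% = empty-vector control cells with DMSO; inhibition shows as a rise in luminescence from relieved DAX1 repression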
Target sequence (P51843 207-470 limits assumed): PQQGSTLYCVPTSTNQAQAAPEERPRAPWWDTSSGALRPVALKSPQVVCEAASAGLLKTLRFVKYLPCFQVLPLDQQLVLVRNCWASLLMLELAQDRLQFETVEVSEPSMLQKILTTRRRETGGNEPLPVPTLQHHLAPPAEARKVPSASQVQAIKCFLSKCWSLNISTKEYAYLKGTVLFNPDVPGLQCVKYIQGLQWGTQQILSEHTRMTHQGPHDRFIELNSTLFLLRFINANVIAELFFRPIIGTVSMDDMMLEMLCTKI
ssDAF-12 act – S. stercoralis DAF-12 nuclear receptor activators, primary screen, cell-based, luminescence, HEK293, GRIP1 co-expression, lit1-tk-luc; HEK293 ssDAF-12/GRIP1 lit1-tk-luc reporter; % of 3 µM dafachronic acid response; 370,000 tested, 1% active; Nuclear hormone receptor DAF-12 (Strongyloides stercoralis); AID 652126, 2013; activation, % at 6.8 µM;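 active = activation above the mean over all tested compounds plus 3 SD, cut at about 0.9% in these data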;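 note: 0% = DMSO-only wells and 100% = 3 µM delta7-dafachronic acid wells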
hgDAF-12 ag – H. glycines DAF-12 receptor agonists, primary screen, cell-based, luminescence, HEK293, GAL4 fusion, UAS-luciferase; Nuclear hormone receptor DAF-12 (Heterodera glycines), GAL4 fusion; HEK293 GAL4-hgDAF12 UAS-luciferase reporter, agonist luminescence; normalized to butyrate control; activation, % at 6.8 µM; 370,000 tested, 1.8% active; AID 687014, 2013;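 active = activation above a cutoff set at the mean of all screened compounds plus 3 SD, cut at about 10% in these data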;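 note: 0% = DMSO wells and 100% = sodium butyrate wells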
DAX1 inh-2 – DAX1 (NR0B1) inhibitors on StAR promoter, primary screen, cell-based, luminescence, SF-1 (NR5A1), full-length DAX-1 | 370,000 tested, 1.1% active | inhibition, % at 6.8 µM | HEK293T StAR-luciferase reporter, SF-1/DAX-1 repression relief;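 active = inhibition above the mean over all tested compounds plus 3 SD, cut at about 3.6% in these data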;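 note: 0% = DAX-1 cells with DMSO and 100% = cells lacking DAX-1 with DMSO; higher inhibition means more luminescence from relief of DAX-1 repression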
hcDAF-12 act – H. contortus DAF-12 nuclear receptor activators, primary screen, cell-based, luminescence, HEK293, lit1-tk-luc reporter; HEK293 hcDAF-12 lit1-tk-luc reporter; 0% DMSO, 100% Δ7-dafachronic acid; activation, % at 6.8 µM; 370,000 tested, 1.4% active;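 active = activation above the mean of all tested compounds plus 3 SD, cut at about 5.5% in these data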;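 note: 100% = response to 3 µM Δ7-dafachronic acid high control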
DAX1 inh confirm – DAX1 (NR0B1) inhibitors relieving SF-1 repression, confirmation, cell-based, luminescence, HEK293T, full-length DAX-1, SF-1 activated StAR promoter. inhibition, % at 6.8 µM. shares compounds with DAX1 inh-2. 2,400 tested, 87% active. HEK293T StAR-promoter luciferase reporter, SF-1/DAX-1 repression;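 active = inhibition above the average of every tested compound plus 3 SD, cut at about 3.8% in these data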;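 note: 0% = DAX-1 cells with DMSO and 100% = no DAX-1 control cells with DMSO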
Target sequence (P51843 whole entry, looked up): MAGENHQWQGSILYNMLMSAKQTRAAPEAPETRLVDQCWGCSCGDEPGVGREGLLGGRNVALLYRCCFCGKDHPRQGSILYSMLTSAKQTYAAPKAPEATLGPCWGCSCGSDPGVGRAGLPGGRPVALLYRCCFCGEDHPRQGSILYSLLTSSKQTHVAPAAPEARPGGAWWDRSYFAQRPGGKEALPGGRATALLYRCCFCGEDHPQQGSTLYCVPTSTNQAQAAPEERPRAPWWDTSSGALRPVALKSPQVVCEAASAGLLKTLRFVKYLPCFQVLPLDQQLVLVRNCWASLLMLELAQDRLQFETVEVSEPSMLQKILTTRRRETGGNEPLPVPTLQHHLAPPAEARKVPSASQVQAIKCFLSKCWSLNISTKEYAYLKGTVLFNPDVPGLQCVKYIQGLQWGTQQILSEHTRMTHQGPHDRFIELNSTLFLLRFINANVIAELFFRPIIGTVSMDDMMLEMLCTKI
SF1 mutant ctr – StAR reporter signal changes without DAX1, counter-screen for DAX1 inhibitor project, cell-based, luminescence, AF-2 mutant SF-1, transactivation; shares compounds with DAX1 inh-2; HEK293 StAR-luciferase, SF-1 AF2 mutant; inhibition, % at 6.8 µM; 2,400 tested, 78% active; AID 652136, 2013;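 active = inhibition above the mean of all tested compounds plus 3 SD, cut at about 3% in these data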;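 note: 0% = DAX-1 transfected cells with DMSO and 100% = cells without DAX-1 with DMSO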
The depositor's hits bear a star; . = not tested or not shown.

SMILES | DAX1 inh-1 | ssDAF-12 act | hgDAF-12 ag | DAX1 inh-2 | hcDAF-12 act | DAX1 inh confirm | SF1 mutant ctr
CCOC(=O)N1CCN(C(=O)c2ccc3oc(CCCc4ccccc4)nc3c2)CC1 | 1.9 | -0.8 | 8.1 | 5.2* | 3.1 | 6.0* | 2.2
COc1ccc(NC(=O)CN(C)C(=O)CSc2nc3ccccc3s2)cc1 | 1.8 | 0.8 | 8.3 | 5.0* | 4.0 | 2.3 | 2.4
Cc1ccc(-c2nc3ccccc3s2)cc1NC(=S)NC(=O)/C=C/c1ccco1 | 0.9 | 0.5 | 6.2 | 1.9 | 3.2 | . | .
COc1ccc(NC(=O)COC(=O)C2CCN(S(=O)(=O)c3cccs3)CC2)cc1 | 0.6 | -1.2 | -0.9 | 0.5 | 0.3 | . | .
Cc1ccc(-c2nc3cc(C)c(Br)c(C)n3c2Cc2cccc(F)c2)cc1 | . | 1.9* | 13.2* | 5.7* | 6.2* | 6.2* | 5.3*
COc1ccc(C(CNC(=O)c2ccc(Cl)c(NC(=O)c3cccs3)c2)N2CCCC2)cc1 (stereo not drawn) | -1.3 | -0.7 | 3.2 | 4.8* | -0.3 | 3.9* | 2.5
CCc1nnc(NC(=O)c2ccc(OC)cc2OC)s1 | -0.1 | 0.2 | 11.9* | 6.8* | 6.1* | 12.5* | 5.7*
OC[C@H]1O[C@H](c2nc(-c3nc(-c4cccs4)no3)cs2)C[C@@H]1O | . | 0.0 | 11.8* | 4.8* | 3.0 | 5.7* | 2.6
CCn1ccc(C(=O)Nc2ncc(C)s2)n1 | 1.2 | 0.2 | 7.7 | 8.9* | 2.9 | 9.4* | 4.4*
CC1=C(/C=C/C(C)=C/C=C/C(C)=C\C(=O)O)C(C)(C)CCC1 | -1.4 | -1.4 | -4.9 | 5.9* | -2.8 | 17.9* | 7.5*
COC(=O)[C@]12C[C@H](CC(=O)NCCCN3CCCC3=O)C(=O)N(Cc3ccccc3)C1=C[C@H](C(C)C)O[C@@H]2C1CC1 | . | -1.1 | 1.8 | 0.9 | -1.0 | . | .
CC(=O)Nc1cccc(NC(=O)Cc2cccs2)c1 | 0.1 | -0.8 | -0.2 | 0.2 | 0.1 | . | .
CC(C)(C)OC(=O)N1CCC(C(=O)Nc2ccc3c(c2)CCC3)CC1 | 1.0 | 0.3 | 12.2* | 4.7* | 2.2 | 4.7* | 2.6
O=C(NS(=O)(=O)Nc1ccccn1)c1c[nH]c2ccccc12 | 0.7 | 1.0* | 2.5 | -0.1 | 5.5 | . | .
Cc1cc(C)nc(NNC(=O)c2ccccc2O)n1 | -0.6 | -1.9 | 0.1 | 0.0 | 3.3 | . | .
COc1ccc(-n2cc(COC(=O)NCCc3ccccc3)nn2)cc1 | . | -0.1 | 0.1 | -0.3 | -1.1 | . | .
COc1ccccc1OCC(=O)NNC(=O)CSC(=S)N1CCCC1 | -0.8 | 0.0 | -0.7 | 5.1* | 0.4 | -0.7 | 0.0
Cc1c(C(=O)Nc2cnccn2)oc2ccccc12 | 2.7 | . | . | . | . | . | .
COc1ncnc2c1ncn2CCCNCCCN1CCCC1=O | 1.3 | -1.1 | 1.7 | -0.8 | -0.2 | . | .
CCOC(=O)N1CCC(NC(=O)c2ccc3c(c2)N=C(C)c2c(C)ccc(C)c2S3)CC1 | -0.1 | -0.9 | -1.0 | 9.0* | -1.5 | 14.8* | -6.3
Cc1cc(NS(=O)(=O)c2ccc(NC(=O)Cc3ccccc3)cc2)no1 | . | -0.8 | -1.8 | -0.6 | -1.5 | . | .
O=C(C[n+]1ccc2ccccc2c1)c1ccc2ccc3ccccc3c2c1 | . | -0.8 | 1.8 | 5.3* | 0.6 | -3.1 | -1.2
CCOC(=O)c1cc(C(C)=O)c(=O)[nH]c1C | -0.7 | -1.0 | -2.5 | -0.5 | -0.9 | . | .
COC(=O)[C@H]1C[C@@]2(O)CN(S(=O)(=O)c3ccc(C)cc3)C[C@@]2(OC(=O)NCc2ccccc2F)C[C@H]1C(=O)OC | 2.0 | -0.4 | -1.6 | 1.1 | 0.8 | . | .
Cc1ccc(-c2cc(C(=O)NN=Cc3cccc(OCc4ccccc4)c3)[nH]n2)cc1C | . | -1.0 | 2.1 | -0.3 | -2.7 | . | .
SMILES | DAX1 inh-1 | ssDAF-12 act | hgDAF-12 ag | DAX1 inh-2 | hcDAF-12 act | DAX1 inh confirm | SF1 mutant ctr
COc1ccccc1N1CCN(Cc2c[nH]c3ccccc23)CC1 | . | 0.4 | 1.3 | -0.9 | 1.8 | . | .
COc1cccc(/C=C2\CC3(OC(=O)C4CCCC4)CCCN2C3)c1 (stereo not drawn) | . | -1.0 | -3.5 | 0.2 | -2.0 | . | .
CCCC(=O)Nc1ccc(NC(=O)c2ccccc2)nc1 | 1.3 | -0.1 | 5.3 | 4.7* | 3.1 | 13.3* | 6.6*
COc1ccc(NC(=O)COC(=O)c2cc(C)oc2C)c([N+](=O)[O-])c1 | 0.4 | -1.2 | -1.5 | 4.6* | -1.5 | -2.4 | -2.0
COc1ccc(-c2cc(NC=O)c3ncc(-c4ccc(OC)c(OC)c4)n3c2)c(OC)c1 | . | -1.2 | -3.3 | 6.5* | -3.6 | 12.5* | -7.6
COC(=O)C1=CN(c2ccc(C(C)(C)C)cc2)C(N)=C(C#N)C1c1cccc2ccccc12 (stereo not drawn) | . | -1.0 | -6.3 | 5.2* | 1.1 | -0.6 | -1.1
Cc1cc(C)cc(NC(=O)C2CCCN(c3ncccn3)C2)c1 (stereo not drawn) | 0.4 | -0.9 | 0.2 | -0.1 | -0.9 | . | .
CCC(NC(=O)c1ccc2c(c1)c(C)c(C)n2Cc1ccc(-c2ccccc2C#N)cc1)c1ccccc1 (stereo not drawn) | . | -0.2 | 2.3 | -1.1 | 2.2 | . | .
CCCC(=O)N1CCCC(c2nc(-c3cccc(OC)c3)no2)C1 (stereo not drawn) | 4.7* | -0.5 | 12.4* | 4.6* | 3.5 | 11.7* | 5.7*
COc1ccc(N=C(C)C2=C(O)c3ccccc3C2=O)cc1 | 1.0 | 0.6 | 11.6* | 5.0* | 4.0 | 19.2* | 5.9*
CC(C)C1Oc2ccccc2C(=O)N(CC(=O)c2ccc3c(c2)OCCO3)C1=O (stereo not drawn) | 3.6 | -0.4 | 3.5 | 7.6* | 3.4 | 13.6* | 8.8*
COC(=O)c1ccccc1NC(=O)NCC1CCN(Cc2ccc(OC)cc2)CC1 | . | -1.2 | -2.4 | -1.6 | -3.3 | . | .
